Composite z-score and z-score data for 5 compounds are collected here from PubChem BioAssay.

The nature of assay [1]: small molecules captured by biotinylated probe aFSTL3 – biochemical, small-molecule microarray, fluorescence 635/667, stem cell growth factor project, primary screen (AID 1064).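 Also: measures binding of the biotinylated anti-FSTL3 antibody to printed compounds.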 The conditions noted are these: higher = more signal.
Assay [2] in a line: binders from COS7 lysate, DM2A8 probe, primary screen, torsin A project, cell lysate, small-molecule microarray, fluorescence 635/667 (AID 1065). To be noted: higher = more signal, COS7 lysate expressing mutant human TOR1A.
Assay [3] is described as follows: small molecules captured by biotinylated probe aFGF2 – biochemical, small-molecule microarray, fluorescence 635/667, stem cell growth factor project, primary screen (AID 1067).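 Also: measures binding of biotinylated aFGF2 protein to printed compounds on slides; z-score merges feature fluorescence and signal-to-noise across triplicate slides.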 To be noted: higher = more signal.
The nature of assay [4]: small molecules captured by biotinylated probe aFGF10 – biochemical, small-molecule microarray, fluorescence 635/667, stem cell growth factor project, primary screen (AID 1071).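 Also: score merges 667 nm spot intensity and signal to noise from triplicate slides.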 To be noted: higher = more signal.
Assay [5] deals with Neurogenic locus notch homolog protein 2 (Homo sapiens) (UniProt Q04721). The assay can be described thus: small molecules binding Notch2 protein – biochemical, small-molecule microarray, 635 nm fluorescence, stem cell growth factors, primary screen (AID 1073). The conditions noted are these: higher = more signal.
The target of assay [6] is Pro-neuregulin-1, membrane-bound isoform (Homo sapiens) (UniProt Q02297). Nature of the assay: small molecules binding neuregulin-1 protein – biochemical, small-molecule microarray, fluorescence 635/667, psychiatric disease protein project, primary screen (AID 1075).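 Also: score combines 667 nm spot fluorescence with signal to noise.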 The conditions noted are these: NRG1 binding, 635 nm fluorescence, higher = more signal.
In assay [7] the test system is Neuregulin-1 EGF-like domain. The assay can be described thus: small molecules binding NRG1 EGF domain – biochemical, small-molecule microarray, 635 nm fluorescence, primary screen (AID 1081).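 Also: binding of the protein to compounds printed on small-molecule microarray slides.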 To be noted: higher = more signal.
Assay [8] can be described thus: FRG1 expression reporter modulators in myotubes – cell-based, C2C12 myotubes, firefly/Renilla luciferase, luminescence, FRG1 inhibition for FSHD, primary screen (AID 1084). To be noted: FRG1 promoter luciferase, higher = more signal, called active from +8 up or from −8 down.
Assay [9] is described as follows: small molecules captured by biotinylated probe aFST – biochemical, small-molecule microarray, fluorescence 635/667, stem cell growth factor project, primary screen (AID 1086).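 Also: score merges 667 nm fluorescence with signal-to-noise of each printed compound spot.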 The conditions noted are these: higher = more signal.
The nature of assay [10]: binders of probe aHhip on microarray, primary screen, stem cell growth factor project, biochemical, small-molecule microarray, fluorescence 635/667 (AID 1087).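 Also: score merges spot fluorescence at 667nm with spot signal to noise ratio.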 The conditions noted are these: higher = more signal.
For assay [11], the system named is PRMT1 (protein arginine N-methyltransferase 1). The assay can be described thus: small molecules binding arginine methyltransferase PRMT1 – biochemical, small-molecule microarray, 635 nm fluorescence, primary screen (AID 1088).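 Also: binding of Prmt1 protein to compounds spotted on small-molecule microarray slides.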 To be noted: higher = more signal.
Assay [12] in a line: growth effects on S. cerevisiae YJM789 – YJM789 clinical isolate, OD600, 24 h, basal, primary screen (AID 1089).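 Also: growth of clinical yeast isolate S. cerevisiae YJM 789 seeded 1000 cells per well; test concentration not given here.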 The conditions noted are these: higher = more signal, called active from +8 up or from −8 down.
Assay [13] is described as follows: S. pombe growth modifiers, basal conditions – strain 972, OD600, 24 h, no modulator, primary screen (AID 1090).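 Also: basal condition with compound alone and no growth modifier present; test concentration not given here.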 The conditions noted are these: S. pombe 972 growth, higher = more signal, called active from +8 up or from −8 down.
The nature of assay [14]: budding yeast growth modifiers under rapamycin – strain BY4716, OD600, 96 h, primary screen (AID 1091). Also: test concentration not given here. The conditions noted are these: S. cerevisiae BY4716 + rapamycin, higher = more signal, called active from +8 up or from −8 down.
In assay [15] the target is Torsin-1A-interacting protein 2 (Homo sapiens) (UniProt Q8NFQ8). The assay can be described thus: small molecules binding lysate-expressed LULL1 – cell lysate, human LULL1 lysate, 635/667 nm fluorescence, primary screen (AID 1092).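 Also: probe is lysate of COS7 cells overexpressing human LULL1; score merges per-feature 667 nm fluorescence with signal-to-noise.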 The conditions noted are these: small-molecule microarray, hLULL1 lysate binding, 635 nm fluorescence; higher = more signal.
Assay [16] is described as follows: optical density change of DRC41 E. coli – strain DRC41, OD650, 24 h, E. coli filamentation project, primary screen (AID 1093).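 Also: MC1000 strain lacking acrAB efflux and sulA so SOS filamentation is blocked; test concentration not given here.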 To be noted: E. coli DRC41 growth, higher = more signal, called active from +8 up or from −8 down.
A short description of assay [17]: probe aLefty2 binding to arrayed compounds – biochemical, biotinylated probe, 635/667 nm fluorescence, primary screen (AID 1094).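 Also: score merges spot fluorescence near 667 nm with spot signal-to-noise ratio.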 To be noted: small-molecule microarray, higher = more signal.
Assay [18] deals with Noggin (protein binding on small-molecule microarray). Nature of the assay: small molecules binding Noggin protein – biochemical, 635/667 nm fluorescence, primary screen (AID 1095).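 Also: score merges 667 nm feature fluorescence with signal to noise over triplicate slides.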 The conditions noted are these: 635 nm fluorescence, higher = more signal.
The target in assay [19] is Neurogenic locus notch homolog protein 3 (Homo sapiens) (UniProt Q9UM47). The assay can be described thus: small molecules binding NOTCH3 protein – biochemical, 635/667 nm fluorescence, primary screen (AID 1096). To be noted: small-molecule microarray, 635 nm fluorescence, higher = more signal.
A short description of assay [20]: probe aEGFR binding to arrayed compounds – biochemical, biotinylated probe, 635/667 nm fluorescence, primary screen (AID 1097).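 Also: probe is a biotinylated anti-EGFR antibody binding compounds printed on slides; score combines fluorescence near 667 nm and signal to noise of each spot.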 To be noted: small-molecule microarray, higher = more signal.

Activity calls are given as the source filed them.

Sequence of Pro-neuregulin-1, membrane-bound isoform (Homo sapiens) (Q02297 whole entry, looked up, the tested form may be a part, canonical isoform): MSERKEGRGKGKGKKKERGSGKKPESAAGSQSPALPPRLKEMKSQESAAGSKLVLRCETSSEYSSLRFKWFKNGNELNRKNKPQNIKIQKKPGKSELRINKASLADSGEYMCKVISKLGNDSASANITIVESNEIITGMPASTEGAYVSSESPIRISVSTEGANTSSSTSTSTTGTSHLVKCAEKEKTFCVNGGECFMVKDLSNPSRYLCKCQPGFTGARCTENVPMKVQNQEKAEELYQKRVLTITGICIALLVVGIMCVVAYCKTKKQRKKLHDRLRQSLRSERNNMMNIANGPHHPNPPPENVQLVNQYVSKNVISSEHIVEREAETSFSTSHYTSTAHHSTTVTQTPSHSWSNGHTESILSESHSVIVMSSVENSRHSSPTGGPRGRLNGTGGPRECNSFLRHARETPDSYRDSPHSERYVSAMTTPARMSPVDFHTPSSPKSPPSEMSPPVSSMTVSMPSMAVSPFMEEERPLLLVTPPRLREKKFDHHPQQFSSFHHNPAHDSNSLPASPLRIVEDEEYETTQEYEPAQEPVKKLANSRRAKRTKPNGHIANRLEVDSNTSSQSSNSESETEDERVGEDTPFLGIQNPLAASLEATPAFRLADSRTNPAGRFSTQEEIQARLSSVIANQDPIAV
Sequence of Torsin-1A-interacting protein 2 (Homo sapiens) (Q8NFQ8 whole entry, looked up): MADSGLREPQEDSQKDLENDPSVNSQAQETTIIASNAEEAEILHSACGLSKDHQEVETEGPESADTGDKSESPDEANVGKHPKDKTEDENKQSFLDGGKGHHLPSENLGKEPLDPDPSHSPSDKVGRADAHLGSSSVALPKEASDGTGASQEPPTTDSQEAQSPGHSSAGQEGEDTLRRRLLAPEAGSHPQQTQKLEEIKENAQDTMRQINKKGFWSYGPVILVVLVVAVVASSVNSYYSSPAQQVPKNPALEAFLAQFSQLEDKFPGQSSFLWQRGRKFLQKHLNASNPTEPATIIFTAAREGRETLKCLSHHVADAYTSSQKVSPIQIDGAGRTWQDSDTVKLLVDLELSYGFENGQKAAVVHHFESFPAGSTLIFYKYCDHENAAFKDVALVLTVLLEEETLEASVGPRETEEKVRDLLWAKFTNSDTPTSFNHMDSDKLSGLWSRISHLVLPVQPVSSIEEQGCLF
Sequence of Neurogenic locus notch homolog protein 2 (Homo sapiens) (Q04721 whole entry, looked up, canonical isoform): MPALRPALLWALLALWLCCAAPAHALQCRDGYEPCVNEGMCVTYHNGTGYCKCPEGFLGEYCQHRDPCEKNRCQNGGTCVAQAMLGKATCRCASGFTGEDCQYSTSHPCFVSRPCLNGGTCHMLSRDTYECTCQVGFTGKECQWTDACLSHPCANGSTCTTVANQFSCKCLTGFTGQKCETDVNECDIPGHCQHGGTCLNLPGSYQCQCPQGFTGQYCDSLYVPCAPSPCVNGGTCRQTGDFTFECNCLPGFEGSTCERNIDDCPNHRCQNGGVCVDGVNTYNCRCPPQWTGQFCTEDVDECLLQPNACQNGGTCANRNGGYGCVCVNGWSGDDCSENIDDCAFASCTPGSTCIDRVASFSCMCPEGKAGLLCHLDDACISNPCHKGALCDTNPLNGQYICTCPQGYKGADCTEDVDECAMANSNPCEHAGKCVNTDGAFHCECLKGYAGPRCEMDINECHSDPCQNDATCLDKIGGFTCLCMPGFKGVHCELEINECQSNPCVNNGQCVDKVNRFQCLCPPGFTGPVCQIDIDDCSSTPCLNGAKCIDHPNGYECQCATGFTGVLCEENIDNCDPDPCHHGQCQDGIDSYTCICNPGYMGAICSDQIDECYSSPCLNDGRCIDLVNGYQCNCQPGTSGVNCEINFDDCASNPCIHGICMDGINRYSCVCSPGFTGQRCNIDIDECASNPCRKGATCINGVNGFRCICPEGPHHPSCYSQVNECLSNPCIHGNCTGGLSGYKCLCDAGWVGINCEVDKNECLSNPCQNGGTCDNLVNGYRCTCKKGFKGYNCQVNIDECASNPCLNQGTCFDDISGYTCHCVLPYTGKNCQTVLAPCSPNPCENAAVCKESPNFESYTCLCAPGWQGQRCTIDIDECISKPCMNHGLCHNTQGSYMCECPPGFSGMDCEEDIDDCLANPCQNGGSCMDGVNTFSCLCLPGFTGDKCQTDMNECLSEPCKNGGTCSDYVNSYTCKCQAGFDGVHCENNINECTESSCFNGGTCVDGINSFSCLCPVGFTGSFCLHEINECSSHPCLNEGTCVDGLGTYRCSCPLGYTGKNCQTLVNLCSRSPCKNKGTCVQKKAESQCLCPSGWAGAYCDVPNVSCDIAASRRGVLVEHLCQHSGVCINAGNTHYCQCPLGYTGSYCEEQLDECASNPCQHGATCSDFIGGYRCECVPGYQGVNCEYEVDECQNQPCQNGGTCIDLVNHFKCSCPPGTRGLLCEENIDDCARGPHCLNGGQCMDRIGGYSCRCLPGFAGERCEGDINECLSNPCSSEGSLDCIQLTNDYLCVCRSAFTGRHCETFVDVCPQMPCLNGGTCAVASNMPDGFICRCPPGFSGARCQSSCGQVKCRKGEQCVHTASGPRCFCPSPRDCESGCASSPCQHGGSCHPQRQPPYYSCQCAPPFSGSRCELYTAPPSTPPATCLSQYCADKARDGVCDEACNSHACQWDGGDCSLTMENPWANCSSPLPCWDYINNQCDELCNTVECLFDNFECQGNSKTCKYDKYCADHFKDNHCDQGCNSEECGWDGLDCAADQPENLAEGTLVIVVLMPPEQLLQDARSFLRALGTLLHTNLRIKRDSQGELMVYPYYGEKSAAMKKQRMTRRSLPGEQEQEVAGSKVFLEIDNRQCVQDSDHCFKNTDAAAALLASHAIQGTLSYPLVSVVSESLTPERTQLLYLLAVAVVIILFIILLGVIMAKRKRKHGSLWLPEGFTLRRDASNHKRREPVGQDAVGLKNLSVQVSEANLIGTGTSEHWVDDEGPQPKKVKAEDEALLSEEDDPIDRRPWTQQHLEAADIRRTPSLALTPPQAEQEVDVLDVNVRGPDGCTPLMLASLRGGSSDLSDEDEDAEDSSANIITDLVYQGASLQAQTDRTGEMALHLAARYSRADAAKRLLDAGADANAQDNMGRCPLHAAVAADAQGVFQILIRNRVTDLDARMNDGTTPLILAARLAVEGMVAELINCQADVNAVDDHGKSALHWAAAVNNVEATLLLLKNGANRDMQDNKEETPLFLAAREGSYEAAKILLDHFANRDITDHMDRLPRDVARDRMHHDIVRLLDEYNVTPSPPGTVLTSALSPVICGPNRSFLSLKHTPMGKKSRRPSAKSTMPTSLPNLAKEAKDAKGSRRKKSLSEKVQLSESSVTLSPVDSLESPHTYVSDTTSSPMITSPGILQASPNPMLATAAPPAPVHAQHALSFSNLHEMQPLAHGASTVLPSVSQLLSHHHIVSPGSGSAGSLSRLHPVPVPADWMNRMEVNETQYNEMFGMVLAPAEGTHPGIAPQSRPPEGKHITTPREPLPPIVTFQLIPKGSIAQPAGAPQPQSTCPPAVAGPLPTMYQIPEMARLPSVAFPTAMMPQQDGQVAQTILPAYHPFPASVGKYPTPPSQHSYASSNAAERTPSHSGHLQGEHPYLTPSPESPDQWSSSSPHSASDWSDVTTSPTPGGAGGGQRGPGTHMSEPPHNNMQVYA

For `COC(=O)[C@@]1(Cc2ccc(OC)cc2)[C@H]2c3cc(C(=O)N4CCCC4)n(Cc4ccc(OC(F)(F)F)cc4)c3C[C@H]2CN1C(=O)c1ccccc1`, the composite z-score in assay [1] is 0.572; in assay [2], -1.05; in assay [3], 0.225; in assay [4], 0.703; in assay [5], 1.74; in [6], 1.39. Besides, the composite z-score is 0.283 in assay [7]; 1.28 in assay [9]; 0.113 in [10]; -1.02 in assay [11]; 0.0202 in assay [15]; 0.412 in assay [17]. The composite z-score is -0.442 in [18], 0.75 in assay [19] and 0.343 in [20]. The z-score in [8] was 0.612 (inactive); in [12] it was 0.59 (inactive); in assay [13], 1.74 (inactive); in assay [14], 3.21 (inactive); in [16], -0.376 (inactive).

`O=C1C2C=CC(C(O)c3cccc(O)c3)N(Nc3ccccc3)C2C(=O)N1c1ccccc1` (stereo not given): the composite z-score was -0.0667 in assay [1]; -0.73 in assay [2]; -0.0901 in assay [3]; 0.212 in assay [4]; 1.08 in [5]; 0.977 in assay [6]. The composite z-score in assay [7] is 1.11; in assay [9], 0.35; in [10] it was -0.0003; in [11], -0.413; in [15], 2.92; in assay [17], 0.005. For the same compound, the composite z-score in assay [18] was -0.525; in assay [19], 0.535; in assay [20] it was -0.0416. For the same compound, the z-score in assay [8] was 1.23 (inactive); in [12], 0.629 (inactive); in [13], -0.581 (inactive); in assay [14], 0.299 (inactive); in [16], -0.542 (inactive).

For `C=CCNC(=O)[C@@H]1[C@H]2C(=O)O[C@H](c3ccccc3)[C@H](c3ccccc3)N2[C@H](c2ccc(O)cc2)[C@@]12C(=O)N(C(=O)OCCOC)c1ccc(C#CCCO)cc12`, the composite z-score in assay [1] is -0.0125; in [2], 0.376; in [3] it was -0.0222; in assay [4], 0.82; in [5], 0.258; in [6], 1.05. The composite z-score was 1.35 in [7]; 0.256 in [9]; 0.0274 in [10]; 1.41 in [11]; 2.57 in [15]; 0.0278 in [17]. Besides, the composite z-score in assay [18] amounted to 0.686; in assay [19], 0.52; in assay [20], 0.189. Further, the z-score in [8] is 0.354 (inactive); in [12] it was 0.434 (inactive); in [13], 0.53 (inactive); in assay [14], 1.17 (inactive); in assay [16], -0.369 (inactive).

As for `C#C[C@@H](CC)O[Si](C#CCCCC#N)(C(C)C)C(C)C`, the composite z-score in [1] is 0.0465; in [2] it was 0.934; in assay [3] it was -0.0891; in assay [4] it was -0.146; in assay [5], -0.604; in [6] it was 0.873. Moreover, the composite z-score in [7] is 0.74; in assay [9], -0.241; in assay [10], -0.236; in assay [11] it was 1.12; in assay [15], 2.2; in [17], -0.0257. Also, the composite z-score in assay [18] is -0.298; in assay [19] it was 0.398; in assay [20], -0.128. Further, the z-score was -0.0405 (inactive) in [8]; -13.2 (active) in assay [12]; -20.1 (active) in assay [13]; -3.15 (inactive) in assay [14]; 0.619 (inactive) in assay [16].

Consider `C=CCC(OC(C)=O)[C@@H]1[C@@H](N(Cc2ccc(-c3ccccc3)cc2)C(=O)c2ccc(C)cc2)c2cc(OCCCO)ccc2N1C(=O)Cc1ccc2ccccc2c1` (stereo not given in full), for which the composite z-score in assay [1] was -0.377; in assay [2], -0.221; in assay [3], -0.107; in assay [4], 0.0733; in assay [5] it was 0.0573; in assay [6], -0.283. For the same compound, the composite z-score in assay [7] is -0.422; in [9] it was 0.203; in assay [10], -0.134; in [11] it was 0.543; in assay [15], 0.51; in assay [17], -0.0042. In addition, the composite z-score in assay [18] is -0.0965; in assay [19], 0.187; in [20] it was -0.126. Also, the z-score in [8] was -2.08 (inactive); in [12], -2.04 (inactive); in assay [13], -0.71 (inactive); in [14], -0.633 (inactive); in assay [16], 1.64 (inactive).
